# Measured values reported in PubChem BioAssay (NCI).
# The panel holds about 83,000 compounds, 20% with a hit somewhere; the sample as a whole holds those more often.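 Note: values are percent growth. 100 is the growth of untreated cells, values between 100 and 0 indicate rising inhibition; between -100 and 0 indicates cell death.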 The source made the active and inactive calls. How the source made its calls: active means growth percent below 10; inactive means the rest.
# Test system: HOP-62 NSCLC
# Assay: NCI-60 one-dose screen, 48 h (100 = growth as untreated, 0 = no growth, -100 = all killed)
# Details: 10 µM unless noted
row,Compound,growth
1,O=C(c1ccccc1)c1ccc2nc(-c3ccc(F)cc3)[nH]c2c1,83.5% (inactive)
2,CC1(C)CC[C@]2(C(=O)O)CC[C@]3(C)C(=CCC4[C@@]5(C)C[C@@H](O)[C@@H]6OC(c7ccc(F)cc7)OC[C@@]6(C)C5CC[C@]43C)C2C1 (stereo partly drawn),47.5% (inactive)
3,N/C(=N\c1nc2ccccc2s1)NC(=O)Nc1ccc(Cl)cc1Cl,-77% (active)
4,CCCCSc1nc(Nc2ccc(S(N)(=O)=O)cc2)c(C#N)c(-c2cc(OC)c(OC)c(OC)c2)n1,81.4% (inactive)
5,O=C(COc1ccc2c(c1)CCCC(=O)N2)NCc1ccccc1,92.5% (inactive)
6,Nc1nc(-c2ccccc2)c(N=Nc2ccc([N+](=O)[O-])cc2Cl)s1,101% (inactive)
7,CC1(C)CC[C@]2(C(=O)O)CC[C@]3(C)C(=CCC4[C@@]5(C)C[C@@H](O)[C@@H]6OC(c7cccc(Br)c7)OC[C@@]6(C)C5CC[C@]43C)C2C1 (stereo partly drawn),47.6% (inactive)
8,C#CCOc1ccc(/C=N/Nc2nc(-c3cc4cc(OC)ccc4oc3=O)cs2)cc1OC,71.9% (inactive)
9,N#Cc1c(NCc2ccccc2)n[nH]c1Nc1ccccc1,88.9% (inactive)
10,COc1cc2oc(-c3cccc(C(=O)Nc4ccc(Cl)cc4)c3)cc(=O)c2c(OCC(=O)N[C@@H](Cc2ccccc2)C(=O)O)c1OC,120% (inactive)
11,Cn1cc(-c2cc3nc(-c4c[nH]c5ccc(Cl)cc45)cc(N)n3n2)c2ccccc21,-72.3% (active)
12,O=C(CSc1nc2ccccc2c(=O)[nH]1)NCCN1CCCCC1,106% (inactive)
13,O=c1oc2ccccc2cc1-c1csc(N2N=C(c3ccccc3)CC2c2ccc(N3CCOCC3)cc2)n1 (stereo not drawn),106% (inactive)
14,Cn1cc(-c2cc(N)n3nc(-c4cn(C)c5ncccc45)cc3n2)c2cccnc21,86.1% (inactive)
15,COc1ccc(-c2ccnc(SCc3cc4cc(OC)ccc4[nH]c3=O)n2)cc1,34.7% (inactive)
16,CCOc1ccc(-c2c(C#N)c(-c3ccc(Cl)cc3)nc3n[nH]c(-c4ccc(Cl)cc4)c23)cc1OC,68.7% (inactive)

row,Compound,growth
1,CN(C)c1ccnc(NCCCSC(c2ccccc2)(c2ccccc2)c2ccccc2)c1,74.3% (inactive)
2,O=C(O)c1cccc(-c2ccc(/C=N/NC(=O)c3[nH]c4ccc(Br)cc4c3-c3ccccc3)s2)c1,53.2% (inactive)
3,C#CCOc1cc(N(CC)CC)ccc1C(C(=O)NC(C)(C)C)N(C(=O)C1CCc2cc(F)ccc2O1)c1cc(C)cc(C)c1 (stereo not drawn),52.4% (inactive)
4,COc1cc2c(c(OC)c1OC)C(=O)CC(c1cccc(NC(=O)c3cc(NC(=O)[C@@H](N)CO)ccc3C)c1)O2 (stereo partly drawn),108% (inactive)
5,Cn1cc(-c2cc3nc(-c4cn(C)c5ncccc45)cc(N)n3n2)c2cc(Cl)ccc21,-94.2% (active)
6,COc1ccc2[nH]cc(-c3cc(N)n4nc(-c5cn(C)c6ccccc56)cc4n3)c2c1,-66.4% (active)
7,COc1ccc(Cc2nn(CC(=O)N/N=C/c3ccc(F)cc3)c(=O)c3c(C)noc23)cc1,-53.1% (active)
8,Cc1ccc(NCC(=O)Cn2cc(COc3ccc(C=Nc4cnc5ccccc5c4)cc3)nn2)cc1,102% (inactive)
9,Cn1cc(-c2nc(N)nnc2-c2c[nH]c3ccc(F)cc23)c2cc(Br)cnc21,20.1% (inactive)
10,COc1ccc(NC(=O)[C@H](C)N)cc1C(=O)Nc1cccc(C2CC(=O)c3c(cc(OC)c(OC)c3OC)O2)c1 (stereo partly drawn),113% (inactive)
11,CC1(C)CC[C@]2(C(=O)O)CC[C@]3(C)C(=CCC4[C@@]5(C)C[C@@H](O)[C@@H]6OC(c7ccco7)OC[C@@]6(C)C5CC[C@]43C)C2C1 (stereo partly drawn),43.1% (inactive)
12,COc1ccc2c(c1)c(/C=N/Nc1ccc3ccccc3n1)cn2C,38.1% (inactive)
13,Cc1ccc(S(=O)(=O)c2nc(S(=O)(=O)c3ccc(C)cc3)c(N3CCN(C)CC3)s2)cc1,99.9% (inactive)
14,COc1cc2c(c(OC)c1OC)C(=O)CC(c1cccc(NC(=O)c3cc(NC(=O)[C@H](C)N)ccc3Cl)c1)O2 (stereo partly drawn),79.1% (inactive)
15,Cc1ccc(C(=O)C(c2c[nH]c3ccccc23)c2c[nH]c3ccccc23)cc1,89.9% (inactive)

# Test system: NCI-H460 lung
# Assay: as above
# Details: 10 µM unless noted
row,Compound,growth
1,O=C(c1ccccc1)c1ccc2nc(-c3ccc(F)cc3)[nH]c2c1,51.4% (inactive)
2,CC1(C)CC[C@]2(C(=O)O)CC[C@]3(C)C(=CCC4[C@@]5(C)C[C@@H](O)[C@@H]6OC(c7ccc(F)cc7)OC[C@@]6(C)C5CC[C@]43C)C2C1 (stereo partly drawn),15.7% (inactive)
3,N/C(=N\c1nc2ccccc2s1)NC(=O)Nc1ccc(Cl)cc1Cl,-95.9% (active)
4,CCCCSc1nc(Nc2ccc(S(N)(=O)=O)cc2)c(C#N)c(-c2cc(OC)c(OC)c(OC)c2)n1,35.9% (inactive)
5,Nc1nc(-c2ccccc2)c(N=Nc2ccc([N+](=O)[O-])cc2Cl)s1,74.1% (inactive)
6,COc1cc2oc(-c3cccc(C(=O)Nc4ccc(Cl)cc4)c3)cc(=O)c2c(OCC(=O)N[C@@H](Cc2ccccc2)C(=O)O)c1OC,111% (inactive)
7,C#C[C@]1(O)CC[C@H]2[C@@H]3CC=C4c5sc(-c6ccc([N+](=O)[O-])cc6)nc5CC[C@]4(C)[C@H]3CC[C@@]21C,-47.9% (active)
8,C#CCOc1cc(N(CC)CC)ccc1C(C(=O)NC(C)(C)C)N(C(=O)C1CCc2cc(F)ccc2O1)c1ccc(F)c(Cl)c1 (stereo not drawn),53.2% (inactive)
9,Cn1cc(-c2cc(N)n3nc(-c4cn(C)c5ncccc45)cc3n2)c2cccnc21,79.5% (inactive)
10,COc1ccc(-c2ccnc(SCc3cc4cc(OC)ccc4[nH]c3=O)n2)cc1,14.9% (inactive)
11,O=C(Cn1c(/C=C/c2ccccc2)nc2ccccc2c1=O)Nc1ccccc1,43.2% (inactive)
12,C#CCOc1cc(N(CC)CC)ccc1C(C(=O)NC(C)(C)C)N(C(=O)C1CCc2cc(F)ccc2O1)c1cc(C)cc(C)c1 (stereo not drawn),30.4% (inactive)
13,COc1cc2c(c(OC)c1OC)C(=O)CC(c1cccc(NC(=O)c3cc(NC(=O)[C@@H](N)CO)ccc3C)c1)O2 (stereo partly drawn),123% (inactive)
14,C#CCOc1ccc(/C=N/Nc2nc(-c3ccc(F)cc3)cs2)cc1OC,77.4% (inactive)
15,Cc1cc2c(cc1Cl)C(=O)/C(=C/c1ccc(F)cc1)O2,105% (inactive)
16,Cn1cc(-c2cc3nc(-c4cn(C)c5ncccc45)cc(N)n3n2)c2cc(Cl)ccc21,-70% (active)
17,Cc1ccc(NCC(=O)Cn2cc(COc3ccc(C=Nc4cnc5ccccc5c4)cc3)nn2)cc1,130% (inactive)
18,Cn1cc(-c2nc(N)nnc2-c2c[nH]c3ccc(F)cc23)c2cc(Br)cnc21,0.596% (active)
19,COc1ccc2[nH]cc(-c3nnc(N)nc3-c3cn(C)c4ncc(Br)cc34)c2c1,83.1% (inactive)
20,COc1ccc(NC(=O)[C@H](C)N)cc1C(=O)Nc1cccc(C2CC(=O)c3c(cc(OC)c(OC)c3OC)O2)c1 (stereo partly drawn),96.9% (inactive)
21,COc1ccc2c(c1)c(/C=N/Nc1ccc3ccccc3n1)cn2C,-64.8% (active)
22,Cc1ccc(S(=O)(=O)c2nc(S(=O)(=O)c3ccc(C)cc3)c(N3CCN(C)CC3)s2)cc1,40.1% (inactive)
